What all share (experiment): DAPPL (digital affinity profiling via proximity ligation, sequencing); 10 mM Tris-HCl pH 7.5, 50 mM NaCl, 1 mM DTT, 4% glycerol, room temperature, 30 min; GST-TFs on glutathione beads, 16-mer random dsDNA library, 0.1% formaldehyde crosslink after washing; high values mean tight binding
One assay addresses T1, FEV (Homo sapiens, UniProt Q99581 1-238).
T1 sequence: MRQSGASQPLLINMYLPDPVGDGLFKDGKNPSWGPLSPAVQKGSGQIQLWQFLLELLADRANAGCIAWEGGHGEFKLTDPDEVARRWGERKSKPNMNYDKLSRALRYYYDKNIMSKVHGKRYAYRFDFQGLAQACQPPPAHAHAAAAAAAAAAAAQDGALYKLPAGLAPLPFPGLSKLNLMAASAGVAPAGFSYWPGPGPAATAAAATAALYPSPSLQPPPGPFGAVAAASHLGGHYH
The note with it: protein: recombinant; tags: N-terminal GST; dsDNA, one strand shown. The method, boiled down:
(§1)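 Sequencing on an Illumina NextSeq500 followed washing, crosslinking with 0.1% formaldehyde, proximity ligation (BsaI/T4 ligase, 1 h, 37 °C) and PCR amplification of pools that had been incubated for 30 min at room temperature with 200 nmole of a random double-stranded 16-mer DNA library in Tris/NaCl/DTT/glycerol buffer. Each pool held DNA-barcoded human transcription factors, expressed in yeast as GST fusions and captured on glutathione beads, plus a tag-only sample. Binding signal is a hexamer's read frequency for a factor divided by its frequency in the tag-only sample.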

The next assay has as its target ETV5 (Homo sapiens, UniProt P41161 1-510). To be noted: protein: recombinant; tags: N-terminal GST; dsDNA, one strand shown. The method, boiled down: as §1
The target in the next assay is HSF1 (Homo sapiens, UniProt Q00613 1-529). The note with it: protein: recombinant; tags: N-terminal GST; chain copies: 3; dsDNA, one strand shown. The method, boiled down:
as §1

Another assay has as its target T2, SPIC (Homo sapiens, UniProt Q8N5J4 1-248).
T2 sequence: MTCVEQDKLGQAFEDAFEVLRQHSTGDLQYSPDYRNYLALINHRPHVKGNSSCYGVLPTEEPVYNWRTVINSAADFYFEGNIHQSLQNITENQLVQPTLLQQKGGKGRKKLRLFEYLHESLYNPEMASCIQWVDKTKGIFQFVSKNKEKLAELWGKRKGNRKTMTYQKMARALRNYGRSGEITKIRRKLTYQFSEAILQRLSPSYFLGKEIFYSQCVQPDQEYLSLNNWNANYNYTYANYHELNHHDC
To be noted: protein: recombinant; tags: N-terminal GST; dsDNA, one strand shown. In short, it runs like this:
as §1

Another assay has as its target ELF4 (Homo sapiens, UniProt Q99607 1-663). The note with it: protein: recombinant; tags: N-terminal GST; dsDNA, one strand shown. The method, boiled down:
as §1

For another assay, the target named is T3, ELK4 (Homo sapiens, UniProt P28324-2 1-405).
T3 sequence: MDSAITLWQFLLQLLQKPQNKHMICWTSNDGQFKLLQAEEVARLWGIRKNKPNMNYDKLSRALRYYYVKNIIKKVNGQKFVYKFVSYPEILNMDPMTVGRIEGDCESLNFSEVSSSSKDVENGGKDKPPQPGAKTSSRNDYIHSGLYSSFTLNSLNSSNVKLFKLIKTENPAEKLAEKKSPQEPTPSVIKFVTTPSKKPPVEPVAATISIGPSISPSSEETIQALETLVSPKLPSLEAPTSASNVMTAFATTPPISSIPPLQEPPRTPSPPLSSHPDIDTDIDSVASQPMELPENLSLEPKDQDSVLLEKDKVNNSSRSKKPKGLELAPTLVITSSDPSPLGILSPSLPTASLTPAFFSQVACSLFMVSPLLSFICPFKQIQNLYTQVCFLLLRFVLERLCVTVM
The note with it: protein: recombinant; tags: N-terminal GST; dsDNA, one strand shown. In short, it runs like this:
as §1

The next assay deals with T4, ETV2 (Homo sapiens, UniProt O00321 1-342).
T4 sequence: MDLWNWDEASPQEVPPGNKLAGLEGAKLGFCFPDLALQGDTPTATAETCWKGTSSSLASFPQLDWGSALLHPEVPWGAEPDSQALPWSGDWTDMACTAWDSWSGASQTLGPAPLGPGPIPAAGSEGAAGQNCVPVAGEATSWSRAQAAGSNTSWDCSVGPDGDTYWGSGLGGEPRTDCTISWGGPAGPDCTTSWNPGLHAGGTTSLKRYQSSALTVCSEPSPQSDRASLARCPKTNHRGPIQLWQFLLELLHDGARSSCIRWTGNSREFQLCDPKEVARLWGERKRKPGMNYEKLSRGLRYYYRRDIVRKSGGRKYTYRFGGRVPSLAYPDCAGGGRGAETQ
The note with it: protein: recombinant; tags: N-terminal GST; dsDNA, one strand shown. The method, boiled down:
as §1

A further assay addresses T5, ELF3 (Homo sapiens, UniProt P78545 1-371).
T5 sequence: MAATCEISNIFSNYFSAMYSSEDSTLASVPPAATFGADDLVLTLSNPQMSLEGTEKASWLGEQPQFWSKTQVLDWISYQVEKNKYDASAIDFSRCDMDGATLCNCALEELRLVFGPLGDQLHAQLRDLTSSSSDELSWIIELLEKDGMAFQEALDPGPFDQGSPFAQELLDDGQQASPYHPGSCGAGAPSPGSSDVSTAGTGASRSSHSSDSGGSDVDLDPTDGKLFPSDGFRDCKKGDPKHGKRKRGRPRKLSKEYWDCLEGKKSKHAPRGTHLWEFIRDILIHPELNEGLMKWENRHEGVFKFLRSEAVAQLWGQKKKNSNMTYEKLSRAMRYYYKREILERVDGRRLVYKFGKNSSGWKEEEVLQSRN
To be noted: protein: recombinant; tags: N-terminal GST; dsDNA, one strand shown. In short, it runs like this:
as §1

The next assay has as its target CRX (Homo sapiens, UniProt O43186 1-299). The note with it: protein: recombinant; tags: N-terminal GST; dsDNA, one strand shown. In short, it runs like this:
as §1

The target in a further assay is ETV1 (Homo sapiens, UniProt P50549 1-477). The note with it: protein: recombinant; tags: N-terminal GST; dsDNA, one strand shown. In short, it runs like this: as §1
Sequence of ETV1 (P50549 whole entry): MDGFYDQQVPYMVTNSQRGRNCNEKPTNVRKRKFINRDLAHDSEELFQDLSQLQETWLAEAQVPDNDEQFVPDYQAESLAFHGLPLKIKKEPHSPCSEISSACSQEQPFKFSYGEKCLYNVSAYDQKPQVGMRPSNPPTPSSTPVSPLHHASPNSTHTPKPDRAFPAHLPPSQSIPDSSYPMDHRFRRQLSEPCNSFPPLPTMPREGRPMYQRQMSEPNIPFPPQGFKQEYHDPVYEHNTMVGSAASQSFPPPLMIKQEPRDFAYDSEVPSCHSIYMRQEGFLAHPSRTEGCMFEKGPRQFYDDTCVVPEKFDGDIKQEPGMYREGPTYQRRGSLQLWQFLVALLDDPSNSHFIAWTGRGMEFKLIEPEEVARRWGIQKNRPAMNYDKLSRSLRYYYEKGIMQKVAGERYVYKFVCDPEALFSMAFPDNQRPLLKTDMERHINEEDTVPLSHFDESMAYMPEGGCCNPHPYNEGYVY
In the next assay the target is T6, ERF (Homo sapiens, UniProt P50548 1-548).
T6 sequence: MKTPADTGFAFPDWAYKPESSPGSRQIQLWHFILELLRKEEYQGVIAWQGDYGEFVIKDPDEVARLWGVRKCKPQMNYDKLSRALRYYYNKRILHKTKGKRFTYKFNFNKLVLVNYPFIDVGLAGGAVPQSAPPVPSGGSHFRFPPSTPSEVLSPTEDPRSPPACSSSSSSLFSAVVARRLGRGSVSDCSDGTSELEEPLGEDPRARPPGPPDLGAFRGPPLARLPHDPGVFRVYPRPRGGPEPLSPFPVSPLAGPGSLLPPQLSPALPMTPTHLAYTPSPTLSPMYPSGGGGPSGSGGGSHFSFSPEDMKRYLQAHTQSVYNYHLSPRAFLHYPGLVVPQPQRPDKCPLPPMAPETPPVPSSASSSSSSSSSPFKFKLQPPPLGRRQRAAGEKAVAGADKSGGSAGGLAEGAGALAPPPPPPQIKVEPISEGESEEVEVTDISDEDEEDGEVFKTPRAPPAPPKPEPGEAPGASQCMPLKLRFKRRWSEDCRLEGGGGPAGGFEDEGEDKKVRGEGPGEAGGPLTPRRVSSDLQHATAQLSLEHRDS
The note with it: protein: recombinant; tags: N-terminal GST; dsDNA, one strand shown. The method, boiled down: as §1

A further assay concerns the target T7, ETV3L (Homo sapiens, UniProt Q6ZN32 1-361).
T7 sequence: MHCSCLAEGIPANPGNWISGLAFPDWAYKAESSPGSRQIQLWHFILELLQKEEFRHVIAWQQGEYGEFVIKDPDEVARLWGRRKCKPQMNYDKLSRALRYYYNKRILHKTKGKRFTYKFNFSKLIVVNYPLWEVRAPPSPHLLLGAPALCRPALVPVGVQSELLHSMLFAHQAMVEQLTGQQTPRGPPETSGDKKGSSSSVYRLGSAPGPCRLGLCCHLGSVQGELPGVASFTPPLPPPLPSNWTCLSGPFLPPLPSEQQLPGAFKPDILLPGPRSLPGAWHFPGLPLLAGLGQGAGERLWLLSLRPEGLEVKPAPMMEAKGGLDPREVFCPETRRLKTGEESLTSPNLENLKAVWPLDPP
The note with it: protein: recombinant; tags: N-terminal GST; dsDNA, one strand shown. The method, boiled down: as §1

The target of the next assay is T8, ETS2 (Homo sapiens, UniProt P15036 1-469).
T8 sequence: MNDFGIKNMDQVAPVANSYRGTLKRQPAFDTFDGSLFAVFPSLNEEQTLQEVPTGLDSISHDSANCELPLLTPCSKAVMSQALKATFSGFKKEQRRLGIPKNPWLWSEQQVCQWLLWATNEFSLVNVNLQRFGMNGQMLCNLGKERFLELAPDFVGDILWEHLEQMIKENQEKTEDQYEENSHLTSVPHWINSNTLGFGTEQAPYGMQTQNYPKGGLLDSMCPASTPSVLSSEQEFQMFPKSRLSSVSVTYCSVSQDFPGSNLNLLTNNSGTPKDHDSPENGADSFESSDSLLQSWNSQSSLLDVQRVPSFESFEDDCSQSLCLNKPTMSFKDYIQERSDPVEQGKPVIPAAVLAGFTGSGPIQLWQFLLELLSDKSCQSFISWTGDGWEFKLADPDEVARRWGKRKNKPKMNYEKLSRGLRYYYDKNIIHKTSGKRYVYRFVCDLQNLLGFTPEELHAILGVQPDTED
To be noted: protein: recombinant; tags: N-terminal GST; dsDNA, one strand shown. In short, it runs like this: as §1

The next assay deals with T9, SPDEF (Homo sapiens, UniProt O95238 1-335).
T9 sequence: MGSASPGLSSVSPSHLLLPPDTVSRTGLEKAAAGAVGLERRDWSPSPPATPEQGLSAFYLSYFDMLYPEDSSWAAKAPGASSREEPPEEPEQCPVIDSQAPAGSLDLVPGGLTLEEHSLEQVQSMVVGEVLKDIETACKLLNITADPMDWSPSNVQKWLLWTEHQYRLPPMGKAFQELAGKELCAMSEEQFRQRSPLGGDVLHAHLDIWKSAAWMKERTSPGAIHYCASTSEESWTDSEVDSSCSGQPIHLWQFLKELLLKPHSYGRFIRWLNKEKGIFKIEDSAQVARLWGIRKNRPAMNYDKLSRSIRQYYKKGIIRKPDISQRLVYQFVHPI
To be noted: protein: recombinant; tags: N-terminal GST; dsDNA, one strand shown. The method, boiled down: as §1

Another assay deals with T10, ETV7 (Homo sapiens, UniProt Q9Y603 1-341).
T10 sequence: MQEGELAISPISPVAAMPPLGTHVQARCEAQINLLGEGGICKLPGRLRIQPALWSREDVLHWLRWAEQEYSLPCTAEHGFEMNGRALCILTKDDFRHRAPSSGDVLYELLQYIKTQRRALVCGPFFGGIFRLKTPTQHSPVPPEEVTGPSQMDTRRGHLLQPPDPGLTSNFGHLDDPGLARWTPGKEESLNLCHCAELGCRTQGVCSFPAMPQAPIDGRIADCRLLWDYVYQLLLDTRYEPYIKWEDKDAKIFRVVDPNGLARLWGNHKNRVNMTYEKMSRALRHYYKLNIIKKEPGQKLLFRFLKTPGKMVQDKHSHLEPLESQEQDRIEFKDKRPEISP
The note with it: protein: recombinant; tags: N-terminal GST; dsDNA, one strand shown. In short, it runs like this: as §1

A further assay deals with T11, ELF5 (Homo sapiens, UniProt Q9UKW6-2 1-255).
T11 sequence: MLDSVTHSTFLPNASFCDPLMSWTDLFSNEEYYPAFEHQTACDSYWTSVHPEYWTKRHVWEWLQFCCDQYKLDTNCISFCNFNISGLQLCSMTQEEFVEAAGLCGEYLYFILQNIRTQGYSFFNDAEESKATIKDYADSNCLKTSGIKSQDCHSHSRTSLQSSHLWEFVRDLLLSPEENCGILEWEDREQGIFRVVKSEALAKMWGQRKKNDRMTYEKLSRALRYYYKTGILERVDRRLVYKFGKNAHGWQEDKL
To be noted: protein: recombinant; tags: N-terminal GST; dsDNA, one strand shown. In short, it runs like this:
as §1

The target in the next assay is T12, ETV3 (Homo sapiens, UniProt P41162-2 1-143).
T12 sequence: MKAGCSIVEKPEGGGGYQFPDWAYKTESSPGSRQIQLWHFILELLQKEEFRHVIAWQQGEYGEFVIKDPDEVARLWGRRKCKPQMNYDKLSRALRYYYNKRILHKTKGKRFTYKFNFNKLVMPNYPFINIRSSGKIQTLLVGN
To be noted: protein: recombinant; tags: N-terminal GST; dsDNA, one strand shown. The method, boiled down: as §1

The target of a further assay is ETV6 (Homo sapiens, UniProt P41212 1-452). To be noted: protein: recombinant; tags: N-terminal GST; dsDNA, one strand shown. The method, boiled down: as §1
Sequence of ETV6 (P41212 whole entry): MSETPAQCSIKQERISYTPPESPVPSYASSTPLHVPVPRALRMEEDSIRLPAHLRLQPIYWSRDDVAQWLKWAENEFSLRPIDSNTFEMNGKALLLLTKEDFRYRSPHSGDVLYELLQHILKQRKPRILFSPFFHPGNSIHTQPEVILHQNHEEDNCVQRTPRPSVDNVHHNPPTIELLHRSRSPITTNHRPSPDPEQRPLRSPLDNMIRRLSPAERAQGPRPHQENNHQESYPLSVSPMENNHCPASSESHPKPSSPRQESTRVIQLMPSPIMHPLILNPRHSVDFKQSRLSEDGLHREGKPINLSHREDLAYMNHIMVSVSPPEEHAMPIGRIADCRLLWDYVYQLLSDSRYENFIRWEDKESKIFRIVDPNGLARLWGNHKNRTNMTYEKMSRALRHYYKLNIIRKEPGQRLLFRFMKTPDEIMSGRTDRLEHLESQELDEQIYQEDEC

The source of these data is PMC7862700, “An all-to-all approach to the identification of sequence-specific readers for epigenetic DNA modifications on cytosine”.

Sequence of ETV5 (P41161 whole entry): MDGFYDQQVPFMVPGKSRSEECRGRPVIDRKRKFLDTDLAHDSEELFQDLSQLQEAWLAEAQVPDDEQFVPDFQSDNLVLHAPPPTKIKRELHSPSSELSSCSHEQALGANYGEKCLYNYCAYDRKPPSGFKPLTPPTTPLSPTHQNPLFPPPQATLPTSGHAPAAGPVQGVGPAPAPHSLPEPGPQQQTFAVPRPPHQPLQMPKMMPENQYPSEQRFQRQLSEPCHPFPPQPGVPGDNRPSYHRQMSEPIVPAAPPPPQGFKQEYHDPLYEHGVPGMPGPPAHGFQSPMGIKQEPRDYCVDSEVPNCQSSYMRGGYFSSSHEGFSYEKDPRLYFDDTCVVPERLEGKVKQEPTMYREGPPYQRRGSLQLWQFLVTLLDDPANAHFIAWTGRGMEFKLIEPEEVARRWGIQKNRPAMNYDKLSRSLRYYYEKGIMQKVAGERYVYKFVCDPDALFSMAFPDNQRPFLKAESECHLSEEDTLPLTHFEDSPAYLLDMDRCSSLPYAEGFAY
Sequence of CRX (O43186 whole entry): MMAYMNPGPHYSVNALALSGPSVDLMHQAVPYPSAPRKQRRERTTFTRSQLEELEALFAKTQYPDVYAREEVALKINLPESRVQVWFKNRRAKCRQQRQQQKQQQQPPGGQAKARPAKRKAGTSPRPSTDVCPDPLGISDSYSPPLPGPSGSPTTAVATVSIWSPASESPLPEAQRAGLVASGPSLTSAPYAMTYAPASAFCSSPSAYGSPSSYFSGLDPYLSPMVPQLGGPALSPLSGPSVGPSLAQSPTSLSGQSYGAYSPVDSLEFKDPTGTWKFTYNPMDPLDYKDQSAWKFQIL
Sequence of ELF4 (Q99607 whole entry): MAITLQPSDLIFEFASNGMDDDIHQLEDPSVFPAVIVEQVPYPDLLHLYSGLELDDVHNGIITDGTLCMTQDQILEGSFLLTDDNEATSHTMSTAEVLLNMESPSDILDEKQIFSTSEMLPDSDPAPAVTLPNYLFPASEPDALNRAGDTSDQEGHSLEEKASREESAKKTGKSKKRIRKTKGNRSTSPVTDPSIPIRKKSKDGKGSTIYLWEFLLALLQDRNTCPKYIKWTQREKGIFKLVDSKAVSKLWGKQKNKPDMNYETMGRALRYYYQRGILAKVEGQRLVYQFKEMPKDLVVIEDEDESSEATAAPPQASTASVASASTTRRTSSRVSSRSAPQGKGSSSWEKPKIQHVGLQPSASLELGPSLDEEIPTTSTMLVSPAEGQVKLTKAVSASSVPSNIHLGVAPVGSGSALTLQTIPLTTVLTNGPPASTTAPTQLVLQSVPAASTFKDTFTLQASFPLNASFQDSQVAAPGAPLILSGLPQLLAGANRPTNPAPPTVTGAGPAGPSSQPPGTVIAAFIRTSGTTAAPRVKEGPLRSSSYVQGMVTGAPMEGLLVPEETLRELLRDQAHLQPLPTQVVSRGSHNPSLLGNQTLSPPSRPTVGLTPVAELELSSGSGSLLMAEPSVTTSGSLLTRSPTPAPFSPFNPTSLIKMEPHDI
Sequence of HSF1 (Q00613 whole entry): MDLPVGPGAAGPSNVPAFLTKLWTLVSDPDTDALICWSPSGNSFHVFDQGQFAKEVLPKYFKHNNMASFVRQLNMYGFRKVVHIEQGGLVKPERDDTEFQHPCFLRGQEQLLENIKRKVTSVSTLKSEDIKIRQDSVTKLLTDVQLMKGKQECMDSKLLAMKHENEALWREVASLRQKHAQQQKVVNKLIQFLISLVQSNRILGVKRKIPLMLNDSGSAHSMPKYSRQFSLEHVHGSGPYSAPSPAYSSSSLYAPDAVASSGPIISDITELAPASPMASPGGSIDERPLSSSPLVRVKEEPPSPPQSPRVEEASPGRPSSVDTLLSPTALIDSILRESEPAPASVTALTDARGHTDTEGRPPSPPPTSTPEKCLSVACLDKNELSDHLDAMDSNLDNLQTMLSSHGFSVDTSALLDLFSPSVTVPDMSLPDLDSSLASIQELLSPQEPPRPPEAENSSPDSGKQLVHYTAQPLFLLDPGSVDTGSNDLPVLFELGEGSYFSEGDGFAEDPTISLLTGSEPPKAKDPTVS

Turning to GAATAA, the binding signal in the assay with FEV is 1.08 fold enrichment (6-mer frequency, TF over GST control); with ETV5, 1.09 fold enrichment (6-mer frequency, TF over GST control); in the assay with HSF1, 1.62 fold enrichment (6-mer frequency, TF over GST control); with SPIC it was 1.17 fold enrichment (6-mer frequency, TF over GST control); with ELF4 it was 1.13 fold enrichment (6-mer frequency, TF over GST control); with ELK4, 1.04 fold enrichment (6-mer frequency, TF over GST control). Moreover, the binding signal is 1.13 fold enrichment (6-mer frequency, TF over GST control) with ETV2; 1.12 fold enrichment (6-mer frequency, TF over GST control) with ELF3; 1.57 fold enrichment (6-mer frequency, TF over GST control) in the assay with CRX; 1.03 fold enrichment (6-mer frequency, TF over GST control) with ETV1; 1.23 fold enrichment (6-mer frequency, TF over GST control) with ERF; 1.15 fold enrichment (6-mer frequency, TF over GST control) with ETV3L. For the same sequence, the binding signal with ETS2 is 1.09 fold enrichment (6-mer frequency, TF over GST control); with SPDEF it was 1.09 fold enrichment (6-mer frequency, TF over GST control); with ETV7, 1.07 fold enrichment (6-mer frequency, TF over GST control); with ELF5, 1.05 fold enrichment (6-mer frequency, TF over GST control); with ETV3, 1.06 fold enrichment (6-mer frequency, TF over GST control); with ETV6 it was 1.16 fold enrichment (6-mer frequency, TF over GST control).
